This is one part of a sample in which hits are shown more often than they occur.
Shiga toxin inh: blocks Shiga toxin action in Vero cells; Vero cells, Shiga toxin protein synthesis inhibition reporter; inhibition, % at 38.7 µM; actives 9.2% (n = 290,000); AID 2315; in the data active = inhibition mostly above about 28%, no sharp cut-off; inactive = mostly below about 43%
AmpC no deterg: AmpC beta-lactamase inhibition without detergent | Potency, µM (titrated, usually from 57.1 µM), actives largely listed as inhibitors | AmpC nitrocefin hydrolysis, absorbance 480 nm, 0.0001% Triton | actives 0.52% (n = 330,000) | P00811; also: nearly all actives have a fitted effect of over 20% in size
Target sequence (P00811 whole entry, looked up): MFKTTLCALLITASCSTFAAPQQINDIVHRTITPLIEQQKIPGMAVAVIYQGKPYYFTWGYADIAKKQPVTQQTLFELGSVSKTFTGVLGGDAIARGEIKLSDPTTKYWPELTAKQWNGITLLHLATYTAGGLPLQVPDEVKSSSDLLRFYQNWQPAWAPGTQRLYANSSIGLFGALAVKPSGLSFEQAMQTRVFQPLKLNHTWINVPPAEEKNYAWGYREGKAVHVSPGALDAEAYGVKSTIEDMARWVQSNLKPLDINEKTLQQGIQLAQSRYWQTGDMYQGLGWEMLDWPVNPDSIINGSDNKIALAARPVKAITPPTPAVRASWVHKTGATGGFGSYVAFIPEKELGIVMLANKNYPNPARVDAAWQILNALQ
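AmpC (5.3 nM in the dispensed reagent) in 20 mM phosphate pH 7.0 with 0.01% (detergent screen) or 0.0001% Triton X-100 was preincubated with compounds for 15 min at room temperature. Nitrocefin was then added from an 800 uM solution, and hydrolysis was followed at 480 nm.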
CHX counter: counter-screen hit for Shiga toxin inhibitors, cycloheximide. max response, %. cell reporter, cycloheximide protein synthesis inhibition counterscreen. actives 12% (n = 300,000); in the data active = max response mostly above about 13%, no sharp cut-off; inactive = mostly below about 14%; also: read at 38.3 µM for the half of the compounds with a filed dose
NS1 inh: influenza NS1 inhibition; Potency, µM (series often up to 46.1 µM); AID 2326; actives 0.4% (n = 270,000); calls by dose curve; also: actives are rising curves; nearly all actives have a fitted effect of over 50% in size
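Compounds were scored for reversing the slow growth caused by influenza A NS1 in S. cerevisiae, measured by optical density at 600 nm. Assay medium contained 2% galactose at pH 6.0; NS1-free yeast of the same strain were the positive control.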
AmpC inh detg: inhibitors of E. coli AmpC beta-lactamase with detergent. P00811. AmpC hydrolysis of nitrocefin, absorbance 480 nm, 0.01% Triton. Potency, µM (highest dose often 114 µM), usual class: inhibitors. actives 0.041% (n = 370,000). AID 485294; also: nearly all actives have a fitted effect of over 25% in size
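20 mM phosphate pH 7.0 + 0.01% (detergent screen) or 0.0001% Triton X-100; 5.3 nM AmpC reagent; cpd preinc 15 min RT; nitrocefin (800 uM stock) to start; A480 q20 s × 4 min; Activity was normalised to no-enzyme and no-compound control wells.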
Numbers stand for hits; ! = repeats disagree. Unless noted, calls follow the shape of the dose curve; as a rule, active = well fitted curve in the direction sought with a large enough effect; inconclusive = small, poorly fitted or top-dose-only effect, or another doubt; inactive = no such curve, though single readings can be large; an effect the other way counts as inactive or inconclusive.

What do the screens show for `Cc1nc2ccc3nc(NC(=O)c4ccc5c(c4)OCCO5)sc3c2s1`?
Shiga toxin inh: inactive; AmpC no deterg: inactive; CHX counter: 12; NS1 inh: inactive; AmpC inh detg: inactive

Results for Cc1ccc(S(=O)(=O)CCc2nc3ccccc3s2)cc1C ?
Shiga toxin inh: inactive; AmpC no deterg: inactive; CHX counter: 13; NS1 inh: inactive; AmpC inh detg: inconclusive

How did Nc1nc(CSC(=S)N2CCOCC2)nc(Nc2ccc(F)cc2)n1 do in these assays?
Shiga toxin inh: inactive; AmpC no deterg: inactive; CHX counter: inactive; NS1 inh: inactive; AmpC inh detg: inactive

What do the screens show for `COc1cc(C=O)ccc1OCCOCCOc1ccc(Cl)cc1`?
Shiga toxin inh: inactive; AmpC no deterg: inactive; CHX counter: inactive; NS1 inh: inactive; AmpC inh detg: inactive

What do the screens show for `COc1cccc(C(=O)Nc2cc3c(cc2C(C)=O)OCCO3)c1`?
Shiga toxin inh: inactive; AmpC no deterg: inactive; CHX counter: inactive; NS1 inh: inactive; AmpC inh detg: inactive

What do the screens show for `O=C(NCCCc1ccccc1)c1nn(-c2ccccc2F)nc1CO`?
AmpC inh detg: inactive

Results for N#C/C(=C\c1ccco1)Sc1nc2ccccc2s1 ?
Shiga toxin inh: 39; AmpC no deterg: inactive; CHX counter: 69; NS1 inh: inactive; AmpC inh detg: inactive

Results for COCc1nc2oc3ccccc3c(=O)c2cc1C(=O)OC ?
Shiga toxin inh: 46; AmpC no deterg: inactive; CHX counter: 12; NS1 inh: inactive; AmpC inh detg: inactive

What do the screens show for `COc1ccc(CNCCSc2nnnn2-c2ccccc2)c(OC)c1`?
AmpC inh detg: inactive

What do the screens show for `Cc1ccc(CSCC(=O)Nc2ccc3c(c2)OCO3)cc1`?
Shiga toxin inh: 57; AmpC no deterg: inactive; CHX counter: inactive; NS1 inh: inactive; AmpC inh detg: inactive

How did O=C(CCn1c(=O)c2sccc2n(Cc2cc(=O)n3ccccc3n2)c1=O)NCc1ccco1 do in these assays?
Shiga toxin inh: inactive; AmpC no deterg: inactive; CHX counter: inactive; NS1 inh: inactive; AmpC inh detg: inactive

How did COc1cc(/C=N\NC(=O)c2ccc(Cl)cc2)ccc1Oc1ccc([N+](=O)[O-])cn1 do in these assays?
Shiga toxin inh: inactive; AmpC no deterg: inactive; CHX counter: inactive; NS1 inh: inactive; AmpC inh detg: inactive

What do the screens show for `CC1CCN(C(=O)COC(=O)c2c[nH]c3ccccc23)CC1`?
AmpC no deterg: inactive; AmpC inh detg: inactive

Results for Cc1ccc(C2=Nc3ccccc3N=C(c3ccco3)C2)c(O)c1 ?
Shiga toxin inh: inactive; AmpC no deterg: inactive; CHX counter: inactive; NS1 inh: inactive; AmpC inh detg: inactive

What do the screens show for `O=C(/C=C/c1ccc(S(=O)(=O)NCc2ccco2)cc1)NCc1cccc(Cl)c1`?
Shiga toxin inh: 46; AmpC no deterg: inactive; CHX counter: 29; NS1 inh: inactive; AmpC inh detg: inconclusive

How did COc1ccc(/C=N\NC(=O)C2COc3ccccc3O2)cc1O (stereo unspecified) do in these assays?
Shiga toxin inh: 62; AmpC no deterg: inactive; CHX counter: 20; NS1 inh: inactive; AmpC inh detg: inactive

How did COc1ccccc1CC(=O)Nc1ncc(C)s1 do in these assays?
Shiga toxin inh: inactive; AmpC no deterg: inactive; CHX counter: inactive; NS1 inh: inactive; AmpC inh detg: inactive

What do the screens show for `COc1cccc(C(=O)Nc2nnc(SCC(=O)NC3CC3)s2)c1`?
Shiga toxin inh: inactive; AmpC no deterg: inactive; CHX counter: inactive; NS1 inh: inactive; AmpC inh detg: inactive

How did O=C(Oc1c(Br)cc(Br)c2cccnc12)N1CCCCC1 do in these assays?
Shiga toxin inh: inactive; AmpC no deterg: inactive; CHX counter: 32; AmpC inh detg: inactive

How did Cc1ccc(S(=O)(=O)N(C)c2ccc(OCC(=O)Nc3nnc(C4CC4)s3)cc2)cc1 do in these assays?
Shiga toxin inh: inactive; AmpC no deterg: 14µM; CHX counter: inactive; AmpC inh detg: inactive

Results for CCOc1ccc(CCNC(=O)CCCc2cc(-c3ccc(OCC)cc3)on2)cc1 ?
AmpC inh detg: inactive

What do the screens show for `CCn1nnnc1SCC(=O)c1cc(OC)ccc1OC`?
Shiga toxin inh: inactive; AmpC no deterg: inactive; CHX counter: inactive; NS1 inh: inactive; AmpC inh detg: inactive

Results for Cc1nc(-c2ccccn2)sc1C(=O)Nc1ccc(F)cc1 ?
Shiga toxin inh: inactive; AmpC no deterg: inactive; CHX counter: 19; NS1 inh: inactive; AmpC inh detg: inactive

Results for CC1(C)OC(c2ccccc2)=C/C(=C/C=Nc2ccccc2)O1 ?
Shiga toxin inh: 35; AmpC no deterg: inactive; CHX counter: 16; NS1 inh: inactive; AmpC inh detg: inconclusive

Results for C/C(=N/NC(=O)c1ccc(Cl)cc1Cl)c1cccnc1 ?
Shiga toxin inh: inactive; AmpC no deterg: inactive; CHX counter: 29.4; NS1 inh: inactive; AmpC inh detg: inactive

Results for CCOc1ccc(OCCCCn2ccnc2)cc1 ?
Shiga toxin inh: inactive; AmpC no deterg: inactive; CHX counter: 25.7; NS1 inh: inactive; AmpC inh detg: inactive

Results for COCCNC(=O)C1CC(c2ccc([N+](=O)[O-])cc2)=NO1 (stereo unspecified) ?
Shiga toxin inh: inactive; AmpC no deterg: inactive; CHX counter: inactive; NS1 inh: inactive; AmpC inh detg: inconclusive

What do the screens show for `O=C(NC1CC1)c1cc2cc3ccccc3nc2s1`?
Shiga toxin inh: 98.9; AmpC no deterg: inactive; CHX counter: 40.8; NS1 inh: inactive; AmpC inh detg: inactive

How did Cc1cccc(CN2CCN(CC(=O)NCc3ccc(Cl)cc3)C2=O)c1 do in these assays?
AmpC inh detg: inactive

What do the screens show for `Cc1nnc(NC(=O)C2CCCO2)s1` (stereo unspecified)?
Shiga toxin inh: inactive; AmpC no deterg: inactive; CHX counter: inactive; NS1 inh: inactive; AmpC inh detg: inactive

What do the screens show for `CCOc1ccc(N)c(SSc2cc(OCC)ccc2N)c1`?
Shiga toxin inh: 88; AmpC no deterg: inactive; CHX counter: 45; NS1 inh: inactive; AmpC inh detg: inconclusive

What do the screens show for `O=C(NCCCc1ccccc1)c1cc(COc2ccc(F)cc2Cl)on1`?
Shiga toxin inh: inactive; AmpC no deterg: inactive; CHX counter: inactive; NS1 inh: inactive; AmpC inh detg: inconclusive

What do the screens show for `CCC(=O)Nc1cccc(C(=O)c2ccccc2)c1`?
Shiga toxin inh: inactive; AmpC no deterg: inactive; CHX counter: 11; NS1 inh: inactive; AmpC inh detg: inactive

Results for O=C(NCc1cccs1)c1csc2ccccc12 ?
Shiga toxin inh: inactive; AmpC no deterg: inactive; CHX counter: 25.0; NS1 inh: inactive; AmpC inh detg: inactive

What do the screens show for `COc1ccc(OC)c(S(=O)(=O)Nc2cccnc2)c1`?
Shiga toxin inh: inactive; AmpC no deterg: inactive; CHX counter: inactive; NS1 inh: inactive; AmpC inh detg: inactive
